Potency and outcome data for 21 compounds are collected here from PubChem BioAssay (Tox21).

Structures are written as SMILES. Unmarked numbers belong to inactive results. Records with an inconclusive call do not appear. Calls of active or inactive are those of the source. The call rests on the fitted dose curve; in most records, active means well fitted curve in the direction sought with a large enough effect in the repeat runs; inconclusive means weak or mixed curves; inactive means no such curve, though single readings can be large; an effect the other way counts as inactive or inconclusive.

Experiment [1] can be described thus: Human pregnane X receptor (PXR) small molecule agonists, qHTS cell viability counter screen (AID 1346977). Further: nearly all actives have a fitted effect of over 50% in size. The method, boiled down:
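After a 5hr pre-incubation, PXR-Luc HepG2 cells received compounds plus positive control in DMSO and were kept 24hr at 37C. Cell viability was quantified by fluorescence from CellTiter-Fluor added for the final hour.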
On the technique in general: Quantitative high-throughput screening tests each substance at several concentrations.

The nature of experiment [2]: Caspase-3/7 induction in HepG2 cells by small molecules, qHTS assay (AID 1346978). Further: nearly all actives have a fitted effect of over 15% in size. The method, boiled down: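 Caspase-3/7 induction was measured by Caspase-Glo 3/7 luminescence (30 min, room temperature) after a 17 hr compound exposure of wild-type HepG2 cells seeded at 2,000 per well and pre-incubated 5 hr.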
Experiment [3] is described as follows: Caspase-3/7 induction in CHO-K1 cells by small molecules, qHTS cell viability counter screen (AID 1346979). Further: nearly all actives have a fitted effect of over 35% in size. The procedure, abridged: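 Multiplexed with Caspase-Glo 3/7 in CHO-K1 cells, this counter screen added CellTiter-Fluor after 16hr of compound exposure and recorded fluorescence 1hr later.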
Experiment [4] is described as follows: Caspase-3/7 induction in CHO-K1 cells by small molecules, qHTS assay (AID 1346980). Further: nearly all actives have a fitted effect of over 15% in size. The method, boiled down: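 Luminescent Caspase-Glo 3/7 read (30min, room temperature) quantified apoptosis induction. Cells were wild-type CHO-K1, treated with compound for 17hr at 37 C and 5% CO2.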
Experiment [5] in a line: Caspase-3/7 induction in HepG2 cells by small molecules, qHTS cell viability counter screen (AID 1346981). Further: series mostly up to about 92 µM; nearly all actives have a fitted effect of over 30% in size. The procedure, abridged:
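In this quantitative HTS counter screen, compounds delivered in DMSO were left on unmodified HepG2 cells for 16 hr at 37 C. Viability was then determined fluorometrically with CellTiter-Fluor, in parallel with caspase-3/7 induction in the same wells.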

For experiment [6], the target named is Nuclear receptor subfamily 1 group I member 2 (Homo sapiens) (UniProt O75469). The experiment in a line: Human pregnane X receptor (PXR) small molecule agonists, qHTS assay (AID 1346982). Further: nearly all actives have a fitted effect of over 35% in size. Further: potency means the concentration at half of the fitted maximal effect. The method, boiled down: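 Reporter HepG2 cells expressing PXR-Luc are cultured in charcoal-stripped FBS (5%), treated with compounds for 24 hr at 37 C, and assayed by ONE-Glo luminescence after 30 min at room temperature.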

Experiment [7] concerns the target Cytochrome P450 2D6 (Homo sapiens) (UniProt P10635). As to the kind of experiment: Cytochrome P450 Family 2 Subfamily D Member 6 (CYP2D6) small molecule antagonists: luciferase reporter qHTS assay (AID 1671196). Further: nearly all actives have a fitted effect of over 50% in size. Further: potency means the concentration at half of the fitted maximal effect. The procedure, abridged: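 Test chemicals meet CYP2D6 plus proluciferin substrate (10 min, RT); NADPH regenerating solution then drives turnover for 1 h. Detection reagent halts the reaction; luminescence measured after 20 min.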
(In general: A reporter such as luciferase makes a cellular process visible.)

Experiment [8] deals with Cytochrome P450 2C19 (Homo sapiens) (UniProt P33261). As to the kind of experiment: Cytochrome P450 Family 2 Subfamily C Member 19 (CYP2C19) small molecule antagonists: luciferase reporter qHTS assay (AID 1671197). Further: nearly all actives have a fitted effect of over 65% in size. Further: potency means the concentration at half of the fitted maximal effect. The procedure, abridged: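 Luminescent readout of CYP2C19 activity: luciferin product detected 20 min after adding detection reagent. Before that, compound and enzyme-substrate mix preincubated 10 min at room temperature; NADPH-regenerating system started a 1 h, 37C reaction. Ketoconazole as positive control.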

Experiment [9] addresses Cytochrome P450 2C9 (Homo sapiens) (UniProt P11712). As to the kind of experiment: Cytochrome P450 Family 2 Subfamily C Member 9 (CYP2C9) small molecule antagonists: luciferase reporter qHTS assay (AID 1671198). Further: nearly all actives have a fitted effect of over 50% in size. Further: potency means the concentration at half of the fitted maximal effect. The procedure, abridged: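 Enzyme-substrate mix preincubated with compound 10 min at room temperature; reaction started with NADPH regeneration solution, 1 h 37C. Luminescent luciferin product read after 20 min detection reagent.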

In experiment [10] the target is Cytochrome P450 1A2 (Homo sapiens) (UniProt P05177). As to the kind of experiment: Cytochrome P450 Family 1 Subfamily A Member 2 (CYP1A2) small molecule antagonists: luciferase reporter qHTS assay (AID 1671199). Further: nearly all actives have a fitted effect of over 50% in size. Further: potency means the concentration at half of the fitted maximal effect. The method, boiled down:
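Steps: enzyme-substrate mix dispensed; test compounds and furafylline control pinned in; 10 min room temperature; NADPH regeneration solution added, 1 h; reaction stopped with luciferin detection reagent; luminescence read after 20 min.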

Experiment [11] has as its target Voltage-gated inwardly rectifying potassium channel KCNH2 (Homo sapiens) (UniProt Q12809). As to the kind of experiment: Human Ether-a-go-go-Related Gene (hERG) channel small molecule antagonists: fluorescence cell-based qHTS assay (AID 1671200). The method, boiled down: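 Cell line hERG-U2OS; dye FluxOR II, 1 h RT dark; Tl+ stimulus; ex 480/em 540 nm, read each second for 2 min.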
For orientation: Block of hERG is tested as a sign of cardiac risk.

Experiment [12] has as its target Cytochrome P450 3A4 (Homo sapiens) (UniProt P08684). As to the kind of experiment: Cytochrome P450 Family 3 Subfamily A Member 4 (CYP3A4) small molecule antagonists: luciferase reporter qHTS assay (AID 1671201). Further: nearly all actives have a fitted effect of over 50% in size. Further: potency means the concentration at half of the fitted maximal effect. The method, boiled down: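 Room-temperature assay throughout: 10 min compound–enzyme/substrate preincubation, 1 h reaction after NADPH regeneration solution, 20 min detection. Luciferin formed from proluciferin substrate is quantified by luminescence.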

Sequence of Cytochrome P450 3A4 (Homo sapiens) (P08684 whole entry, looked up): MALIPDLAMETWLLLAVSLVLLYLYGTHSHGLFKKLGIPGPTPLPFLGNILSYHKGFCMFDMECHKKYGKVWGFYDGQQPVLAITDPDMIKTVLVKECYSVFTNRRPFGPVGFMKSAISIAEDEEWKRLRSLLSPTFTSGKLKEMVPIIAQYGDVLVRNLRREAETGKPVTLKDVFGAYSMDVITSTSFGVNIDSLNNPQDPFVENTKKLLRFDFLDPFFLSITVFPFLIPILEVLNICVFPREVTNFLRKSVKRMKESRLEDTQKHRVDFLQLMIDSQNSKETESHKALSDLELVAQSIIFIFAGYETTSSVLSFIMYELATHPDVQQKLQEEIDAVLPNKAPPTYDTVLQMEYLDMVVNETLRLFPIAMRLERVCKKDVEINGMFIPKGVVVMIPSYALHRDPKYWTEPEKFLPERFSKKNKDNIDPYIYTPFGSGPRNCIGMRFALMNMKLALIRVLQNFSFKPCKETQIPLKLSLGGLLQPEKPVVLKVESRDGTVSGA
Sequence of Cytochrome P450 2C19 (Homo sapiens) (P33261 whole entry, looked up): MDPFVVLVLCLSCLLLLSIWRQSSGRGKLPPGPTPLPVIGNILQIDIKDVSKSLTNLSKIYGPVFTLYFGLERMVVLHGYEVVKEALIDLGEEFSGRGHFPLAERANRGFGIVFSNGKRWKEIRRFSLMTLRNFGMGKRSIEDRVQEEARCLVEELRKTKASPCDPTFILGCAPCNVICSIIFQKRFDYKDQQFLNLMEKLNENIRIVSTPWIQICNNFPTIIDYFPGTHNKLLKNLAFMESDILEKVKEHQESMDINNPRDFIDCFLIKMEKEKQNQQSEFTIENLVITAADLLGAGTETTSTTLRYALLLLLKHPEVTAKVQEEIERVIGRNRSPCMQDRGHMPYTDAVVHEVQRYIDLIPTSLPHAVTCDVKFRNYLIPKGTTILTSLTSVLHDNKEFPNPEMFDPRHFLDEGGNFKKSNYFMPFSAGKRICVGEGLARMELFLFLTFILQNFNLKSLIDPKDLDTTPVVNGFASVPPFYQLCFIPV
Sequence of Nuclear receptor subfamily 1 group I member 2 (Homo sapiens) (O75469 whole entry, looked up): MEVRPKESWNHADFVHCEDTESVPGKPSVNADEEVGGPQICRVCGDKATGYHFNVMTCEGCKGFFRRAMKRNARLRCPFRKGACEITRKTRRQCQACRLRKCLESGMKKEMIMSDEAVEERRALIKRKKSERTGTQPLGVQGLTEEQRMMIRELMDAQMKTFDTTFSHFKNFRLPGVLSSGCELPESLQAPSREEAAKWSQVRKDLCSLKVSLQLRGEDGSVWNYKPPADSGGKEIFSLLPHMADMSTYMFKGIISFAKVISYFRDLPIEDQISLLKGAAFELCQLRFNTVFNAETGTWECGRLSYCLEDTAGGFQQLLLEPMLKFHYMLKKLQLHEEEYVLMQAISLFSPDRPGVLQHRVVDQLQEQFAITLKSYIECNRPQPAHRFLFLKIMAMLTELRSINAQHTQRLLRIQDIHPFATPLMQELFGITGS
Sequence of Cytochrome P450 1A2 (Homo sapiens) (P05177 whole entry, looked up): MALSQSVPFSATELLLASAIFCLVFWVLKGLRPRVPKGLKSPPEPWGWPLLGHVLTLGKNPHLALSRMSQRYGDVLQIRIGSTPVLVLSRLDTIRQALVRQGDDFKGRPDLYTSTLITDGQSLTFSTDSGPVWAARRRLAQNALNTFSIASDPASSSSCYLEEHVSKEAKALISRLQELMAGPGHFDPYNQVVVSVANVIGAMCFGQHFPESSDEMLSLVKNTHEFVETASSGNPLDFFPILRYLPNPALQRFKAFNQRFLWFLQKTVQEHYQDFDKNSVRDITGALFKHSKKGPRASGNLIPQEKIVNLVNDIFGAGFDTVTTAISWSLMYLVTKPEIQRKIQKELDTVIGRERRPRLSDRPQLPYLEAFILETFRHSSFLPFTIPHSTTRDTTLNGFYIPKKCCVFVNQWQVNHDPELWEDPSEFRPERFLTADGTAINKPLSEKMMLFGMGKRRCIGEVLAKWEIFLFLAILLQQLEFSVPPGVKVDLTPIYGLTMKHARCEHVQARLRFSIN
Sequence of Voltage-gated inwardly rectifying potassium channel KCNH2 (Homo sapiens) (Q12809 whole entry, looked up): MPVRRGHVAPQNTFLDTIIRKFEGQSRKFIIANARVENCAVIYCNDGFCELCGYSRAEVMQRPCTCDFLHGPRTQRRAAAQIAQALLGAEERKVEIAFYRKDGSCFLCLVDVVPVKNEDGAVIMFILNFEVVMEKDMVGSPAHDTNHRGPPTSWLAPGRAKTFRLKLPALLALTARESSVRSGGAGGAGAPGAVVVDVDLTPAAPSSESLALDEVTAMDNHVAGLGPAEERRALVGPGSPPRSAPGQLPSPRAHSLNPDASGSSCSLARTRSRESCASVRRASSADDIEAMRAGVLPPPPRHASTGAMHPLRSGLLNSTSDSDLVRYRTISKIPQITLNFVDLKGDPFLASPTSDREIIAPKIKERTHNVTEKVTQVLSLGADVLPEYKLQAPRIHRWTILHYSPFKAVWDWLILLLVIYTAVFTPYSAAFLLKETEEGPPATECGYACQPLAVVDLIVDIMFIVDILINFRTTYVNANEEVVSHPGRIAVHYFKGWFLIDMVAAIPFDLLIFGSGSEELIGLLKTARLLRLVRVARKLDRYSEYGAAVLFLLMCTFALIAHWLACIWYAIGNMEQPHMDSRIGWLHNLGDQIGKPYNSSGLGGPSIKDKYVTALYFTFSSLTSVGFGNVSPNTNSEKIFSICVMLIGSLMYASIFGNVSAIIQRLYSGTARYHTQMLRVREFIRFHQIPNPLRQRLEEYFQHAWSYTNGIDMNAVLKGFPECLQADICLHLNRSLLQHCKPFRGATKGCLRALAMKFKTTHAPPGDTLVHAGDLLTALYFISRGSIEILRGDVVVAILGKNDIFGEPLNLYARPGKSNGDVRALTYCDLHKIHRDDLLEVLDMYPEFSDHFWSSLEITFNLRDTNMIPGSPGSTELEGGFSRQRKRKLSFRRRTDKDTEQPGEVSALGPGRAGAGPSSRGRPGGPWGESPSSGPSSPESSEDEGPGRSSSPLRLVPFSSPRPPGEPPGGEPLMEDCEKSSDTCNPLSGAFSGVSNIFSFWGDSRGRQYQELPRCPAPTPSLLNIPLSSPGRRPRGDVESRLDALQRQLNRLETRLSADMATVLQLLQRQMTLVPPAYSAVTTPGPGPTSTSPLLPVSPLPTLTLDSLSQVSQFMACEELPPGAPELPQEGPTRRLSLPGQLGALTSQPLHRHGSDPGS
Sequence of Cytochrome P450 2C9 (Homo sapiens) (P11712 whole entry, looked up): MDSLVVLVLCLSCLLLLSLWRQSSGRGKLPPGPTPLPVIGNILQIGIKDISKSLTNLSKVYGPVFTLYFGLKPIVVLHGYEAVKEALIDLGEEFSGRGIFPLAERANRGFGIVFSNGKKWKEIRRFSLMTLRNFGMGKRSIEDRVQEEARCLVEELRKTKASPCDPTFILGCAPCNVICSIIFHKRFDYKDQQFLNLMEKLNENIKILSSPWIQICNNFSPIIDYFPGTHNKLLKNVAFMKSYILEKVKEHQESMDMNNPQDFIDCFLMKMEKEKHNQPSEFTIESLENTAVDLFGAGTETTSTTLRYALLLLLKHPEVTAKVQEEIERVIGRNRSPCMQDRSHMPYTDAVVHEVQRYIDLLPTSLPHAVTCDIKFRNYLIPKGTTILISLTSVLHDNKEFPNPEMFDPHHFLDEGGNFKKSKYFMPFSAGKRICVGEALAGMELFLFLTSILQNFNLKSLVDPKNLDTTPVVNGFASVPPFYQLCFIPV
Sequence of Cytochrome P450 2D6 (Homo sapiens) (P10635 whole entry, looked up): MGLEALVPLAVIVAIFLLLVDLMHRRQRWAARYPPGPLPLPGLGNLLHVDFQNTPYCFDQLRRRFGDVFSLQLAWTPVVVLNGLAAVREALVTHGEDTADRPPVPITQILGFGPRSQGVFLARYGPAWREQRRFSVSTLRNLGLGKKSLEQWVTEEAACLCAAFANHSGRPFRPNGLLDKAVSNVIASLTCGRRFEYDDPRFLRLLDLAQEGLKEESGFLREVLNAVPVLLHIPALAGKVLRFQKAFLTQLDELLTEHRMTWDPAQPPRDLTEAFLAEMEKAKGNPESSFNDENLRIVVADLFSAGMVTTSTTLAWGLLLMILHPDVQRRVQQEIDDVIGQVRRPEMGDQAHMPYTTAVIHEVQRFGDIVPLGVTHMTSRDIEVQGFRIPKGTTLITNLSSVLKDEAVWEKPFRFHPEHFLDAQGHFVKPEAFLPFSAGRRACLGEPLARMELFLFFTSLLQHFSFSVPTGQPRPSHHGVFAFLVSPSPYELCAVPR

For the compound `CC1(C)OC[C@@H](COC(=O)CCc2ccc(OC[C@@H](O)CNCCNC(=O)N3CCOCC3)cc2)O1`, the Potency result in experiment [1], in experiment [3], in experiment [5], in [6], in [7] and in experiment [8] was “inactive” throughout. For the same compound, the Potency result in experiment [9], in experiment [10], in experiment [11] and in experiment [12] was “inactive” each time. Also, the result in experiment [2] and in experiment [4] was inactive.
Regarding `CC(C)c1ccc2ncccc2c1`, the Potency entry in experiment [1], in [3], in experiment [5], in [6], in experiment [7] and in experiment [8] was “inactive” throughout. The Potency result in experiment [9], in [11] and in experiment [12] was “inactive” each time. Also, the compound was called inactive in experiment [2] and in experiment [4]. Further, in experiment [10], the Potency is 63.3 µM (active).
Turning to `CCN1CCOCC1`, the Potency entry in experiment [1], in experiment [3], in experiment [5], in experiment [6], in [11] and in experiment [12] was “inactive” throughout. Besides, the outcome in experiment [2] and in experiment [4] was inactive. For the same compound, the Potency in experiment [7] was 6.21 µM (active); in experiment [8], 22 µM (active); in experiment [10] it was 39.2 µM (active).
On to `COCCOCC(OC)OC`, for which the Potency entry in experiment [1], in experiment [3], in experiment [5], in [6], in [7] and in [8] was “inactive” each time. In addition, the Potency result in experiment [9], in experiment [10], in [11] and in experiment [12] was “inactive” throughout. In addition, the compound was called inactive in experiment [2] and in [4].
For `CCCCCCC#CC(=O)OC`, the Potency result in experiment [1], in experiment [3], in [5], in experiment [6], in experiment [7] and in [8] was “inactive” each time. Besides, the Potency entry in experiment [9] and in experiment [11] was “inactive” each time. For the same compound, the outcome in experiment [2] and in [4] was inactive.
With `c1ccc(CCc2ccccc2)cc1`, the Potency entry in experiment [1], in experiment [3], in [5], in experiment [6], in experiment [7] and in experiment [8] was “inactive” each time. Further, the Potency entry in [9], in experiment [10] and in [12] was “inactive” in each case. Besides, the result in [2] and in [4] was inactive.
For the compound `CC(=O)c1cnccn1`, the Potency result in experiment [1], in experiment [3], in [5], in [6], in experiment [7] and in experiment [9] was “inactive” in each case. Also, the Potency entry in experiment [10] and in [12] was “inactive” in each case. Moreover, the compound was called inactive in [2] and in experiment [4].
Turning to `CC(C)(C)C(=O)c1ccccc1`, the Potency entry in [1], in experiment [3], in experiment [5], in experiment [6], in experiment [7] and in experiment [8] was “inactive” throughout. Moreover, the Potency entry in experiment [9], in [11] and in experiment [12] was “inactive” each time. For the same compound, the compound was classed as inactive in [2] and in experiment [4].
Take `CCCn1cc[n+](C)c1C`: the Potency entry in experiment [1], in experiment [3], in [5], in experiment [6], in experiment [7] and in [8] was “inactive” in each case. The Potency entry in [9], in experiment [11] and in [12] was “inactive” each time. In addition, the compound was classed as inactive in [2] and in experiment [4].
For `CC(C)C1CCC(O)CC1` (stereo unspecified), the Potency result in experiment [1], in experiment [3], in experiment [5], in experiment [6], in [7] and in [8] was “inactive” throughout. Besides, the Potency result in experiment [9], in experiment [10] and in experiment [12] was “inactive” in each case. Moreover, the call in experiment [2] and in experiment [4] was inactive.
Take `OCCCCCO`: the Potency entry in experiment [1], in experiment [3], in experiment [5], in [6], in experiment [7] and in [8] was “inactive” throughout. In addition, the Potency result in experiment [9], in experiment [10], in experiment [11] and in experiment [12] was “inactive” in each case. Moreover, the compound was classed as inactive in experiment [2] and in experiment [4].
With `CC(C)(C)c1ccc(-c2ccc(C(C)(C)C)cc2)cc1`, the Potency entry in experiment [1], in experiment [3], in experiment [5], in [6], in experiment [7] and in experiment [8] was “inactive” throughout. Moreover, the Potency entry in [9], in experiment [10], in experiment [11] and in experiment [12] was “inactive” in each case. The compound was called inactive in experiment [2] and in experiment [4].
For `CNC(=O)Nc1ccc(Cl)c(Cl)c1`, the Potency result in experiment [1], in experiment [3], in experiment [5] and in [7] was “inactive” throughout. The compound was classed as inactive in experiment [2] and in experiment [4]. Besides, the figures for the Potency in [6], in experiment [8] and in experiment [10] were 34.4 µM (active), 28.3 µM (active) and 5.03 µM (active), respectively.
Turning to `CC1=CCC(O)(C(C)C)CC1` (stereo unspecified), the Potency entry in [1], in [3], in experiment [5], in experiment [6], in [7] and in experiment [8] was “inactive” in each case. The Potency entry in experiment [9], in experiment [10], in experiment [11] and in [12] was “inactive” each time. Moreover, the outcome in experiment [2] and in [4] was inactive.
As to `CC1=CC(=O)[C@H]2C[C@@H]1C2(C)C`, the Potency result in experiment [1], in experiment [3], in [5], in experiment [6], in [7] and in [8] was “inactive” in each case. In addition, the Potency result in [9], in experiment [10], in experiment [11] and in [12] was “inactive” in each case. The call in [2] and in experiment [4] was inactive.
For `C=CCOCC(O)CO` (stereo unspecified), the Potency result in experiment [1], in experiment [3], in [5], in [6], in experiment [7] and in experiment [8] was “inactive” in each case. The Potency result in experiment [9], in experiment [10], in experiment [11] and in [12] was “inactive” in each case. Further, the compound was classed as inactive in [2] and in experiment [4].
Take `CC12CCC(C(=O)C1=O)C2(C)C` (stereo unspecified): the Potency entry in experiment [1], in [3], in experiment [5], in [6], in experiment [7] and in experiment [8] was “inactive” each time. Besides, the Potency result in [9], in experiment [11] and in experiment [12] was “inactive” throughout. Besides, the compound was classed as inactive in [2] and in [4].
On to `CC(C#N)(CCC(=O)O)N=NC(C)(C#N)CCC(=O)O` (stereo unspecified), for which the Potency entry in [1], in experiment [3], in experiment [5], in experiment [7], in [8] and in experiment [9] was “inactive” in each case. Besides, the Potency entry in experiment [10], in experiment [11] and in [12] was “inactive” in each case. For the same compound, the compound was called inactive in [2] and in [4].
`C=COC(=O)C(C)(CC)CCC(C)C` (stereo unspecified): the Potency result in experiment [1], in experiment [3], in experiment [5], in [6], in experiment [9] and in experiment [10] was “inactive” throughout. Besides, the compound was called inactive in experiment [2] and in experiment [4].
For the compound `O=Cc1cccc(Br)c1`, the Potency entry in experiment [1], in [3], in experiment [5], in experiment [6] and in [11] was “inactive” each time. The compound was called inactive in experiment [2] and in experiment [4]. Further, the Potency in experiment [8] is 18.3 µM (active); in [9], 40.9 µM (active); in experiment [10], 16.3 µM (active); in experiment [12], 81.7 µM (active).
As to `Nc1ccn([C@@H]2O[C@H](CO)[C@@H](O)[C@@H]2O)c(=O)n1`, the Potency result in experiment [1], in experiment [3], in [5], in experiment [6], in experiment [7] and in [10] was “inactive” each time. Also, the Potency result in experiment [11] and in experiment [12] was “inactive” in each case. Further, the call in experiment [2] and in experiment [4] was inactive.
